Test results as given in PubChem BioAssay (NCI).
Compounds without any hit were thinned out: in the full panel of roughly 83,000, 20% have a hit.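 Values shown are percent growth following 48 h exposure of cells in 96-well plates to a single concentration of compound; below 10 was considered active.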 Unmarked numbers belong to inactive results. The source made the active and inactive calls.

What was measured:
Test in all cases: NCI-60 one-dose screen, 48 h (100 = growth as untreated, 0 = no growth, -100 = all killed)
Conditions in all cases: 10 µM unless noted
DU-145 prostate = test system: DU-145 prostate
K-562 leukemia = test system: K-562 leukemia
MALME-3M melanoma = test system: MALME-3M melanoma
MDA-MB-231 breast = test system: MDA-MB-231 breast
RXF 393 renal = test system: RXF 393 renal
SF-268 CNS = test system: SF-268 CNS
SF-295 CNS = test system: SF-295 CNS
SF-539 CNS = test system: SF-539 CNS
UACC-257 melanoma = test system: UACC-257 melanoma
M14 melanoma = test system: M14 melanoma
HCT-15 colon = test system: HCT-15 colon
HT29 colon = test system: HT29 colon
SNB-75 CNS = test system: SNB-75 CNS
SNB-19 CNS = test system: SNB-19 CNS
U251 CNS = test system: U251 CNS
PC-3 prostate = test system: PC-3 prostate
SK-MEL-5 melanoma = test system: SK-MEL-5 melanoma
UACC-62 melanoma = test system: UACC-62 melanoma
LOX IMVI melanoma = test system: LOX IMVI melanoma
SK-MEL-28 melanoma = test system: SK-MEL-28 melanoma

Row | SMILES | growth (DU-145 prostate) | growth (K-562 leukemia) | growth (MALME-3M melanoma) | growth (MDA-MB-231 breast) | growth (RXF 393 renal) | growth (SF-268 CNS) | growth (SF-295 CNS) | growth (SF-539 CNS) | growth (UACC-257 melanoma) | growth (M14 melanoma) | growth (HCT-15 colon) | growth (HT29 colon) | growth (SNB-75 CNS) | growth (SNB-19 CNS) | growth (U251 CNS) | growth (PC-3 prostate) | growth (SK-MEL-5 melanoma) | growth (UACC-62 melanoma) | growth (LOX IMVI melanoma) | growth (SK-MEL-28 melanoma)
1 | CNC(=O)NCC1OC(n2cnc3c(NC(=O)Nc4ccccc4)ncnc32)C2OC(C)(C)OC12 (centres undefined) | 93.7% | 90.4% | 75.7% | 107% | 96.6% | 91.3% | 119% | 83.9% | 107% | 88.8% | 97.5% | 98.5% | 59.7% | 85.3% | 94.1% | 71% | 86.2% | 91.5% | 100% | 91.7%
2 | COc1cc2c(cc1OC)-c1ccc3cc4c(cc3c1N(CCN(C)C)C2)OCO4 | 6.23% (active) | 2.7% (active) | 24.3% | -2.8% (active) | -32.7% (active) | 23.6% | -6.18% (active) | -7.83% (active) | 10.4% | -7.62% (active) | 56.7% | -45.8% (active) | -5.56% (active) | 8.26% (active) | -42.9% (active) | 0.178% (active) | -10.9% (active) | 3.42% (active) | -83.2% (active) | 43.7%
3 | CCn1c(Sc2nnc(Nc3ccccc3)s2)nc2c1c(=O)n(C)c(=O)n2C | 113% | 114% | 94.9% | 97.8% | 91.4% | 103% | 91.9% | 96.2% | 97.4% | 104% | 97.6% | 137% | 101% | 95% | 103% | 100% | 99.2% | 90.2% | 95.9% | 93%
4 | COc1cc2cc(Oc3ccc(NC(=O)Nc4cc(C(F)(F)F)cc(C(F)(F)F)c4)cc3)c(C)nc2cc1OCCN1CCCCC1 | -95% (active) | -49.3% (active) | -86.2% (active) | -97.3% (active) | 31.8% | -49.3% (active) | -81.8% (active) | -94% (active) | -47.4% (active) | -79.6% (active) | -82.4% (active) | -64.8% (active) | -97.7% (active) | -92.2% (active) | -69.3% (active) | -45.2% (active) | -49.9% (active) | -84.9% (active) | -99.1% (active) | -95.5% (active)
5 | CCNCCNc1cc(-c2ccc(C(F)(F)F)cc2)c(C#N)c2nc3cc(Cl)c(Cl)cc3n12 | -93% (active) | -63.7% (active) | -77.9% (active) | -73.2% (active) | -96.3% (active) | -76.3% (active) | -91.2% (active) | -92.9% (active) | -85.4% (active) | -81.5% (active) | -80.1% (active) | -85.5% (active) | -93.7% (active) | -62.7% (active) | -94% (active) | -88.4% (active) | -98.9% (active) | -63.3% (active) | -74% (active) | -96.5% (active)
6 | CCN(CC)CC(O)CNc1c2ccc(Cl)cc2nc2ccc(OC)cc12 (centres undefined) | -26.4% (active) | -10.3% (active) | -98.4% (active) | -33.4% (active) | -80.8% (active) | 14.8% | 10.8% | -61.3% (active) | -87% (active) | -94.2% (active) | -6.56% (active) | -4.13% (active) | 58.4% | 57.3% | -28.3% (active) | 16.6% | -92.5% (active) | 64.8% | -64.2% (active) | -96.6% (active)
7 | C=C1c2c(C)nn(-c3ccc(N)cc3)c2N(C)C23CC1C1(C)c4c(C)nn(-c5ccc(N)cc5)c4N(C)C(C)(CC12)C3 (centres undefined) | 81.4% | 42.9% | 102% | 89.2% | 71.7% | 76.5% | 52.5% | 100% | 72.5% | 61.6% | 38.5% | 61.7% | 109% | 80.7% | 79.1% | 53.1% | 52.9% | 77.1% | – | 85.1%
